# Experimental data: PubChem BioAssay (NCI)
# This is part of a sample that, as a whole, favours compounds with a hit. Of some 79,000 tested, about 15% had one in any assay. Values without a mark were called inactive. No stated cut-off is given here; in the data, active means growth inhibition above about 70%; inactive means the rest.
# Experiment: NCI Yeast Anticancer Drug Screen. Data for the rad50 strain (AID 155);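 further: 0% = growth of vehicle-only cultures of the same strain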
# Settings: S. cerevisiae rad50 strain growth inhibition; at 50.0 µM; stronger effect = higher value
# In short: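 Relative growth inhibition (compound vs vehicle) was measured in yeast with a defined repair-gene alteration.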
row,SMILES,growth inhibition
1,CN(C)CCNS(=O)(=O)N(C)C,-25.1%
2,CC12CCC(C/C1=N\O)C2(C)CBr (stereo not given),13.4%
3,CCC(C)C(NN)C(=O)O (stereo not given),0.7%
4,O=C(O)Cc1c(-c2ccccc2)nc(=S)[nH]c1-c1[nH]c(=S)nc(-c2ccccc2)c1CC(=O)O,-15.6%
5,O=c1c([OH2+])c(-c2ccc(O)cc2[O-])oc2cc(O)cc([O-])c12.O=c1c([OH2+])c(-c2ccc(O)cc2[O-])oc2cc(O)cc([O-])c12.[Ti+4],-43.4%
6,Cc1ccc([N+](=O)[O-])cc1NC(=O)COc1ccc(Cl)cc1Cl,6.25%
7,COc1ccc(/C=N/Nc2nc(C)c(C)s2)cc1,30.9%
8,CC1=CC(=O)C(CCC#N)C(C)(C)C1 (stereo not given),-8.6%
9,NNC(=O)CC(N)C(=O)O (stereo not given),9%
10,CCCCN(CCCC)C(=O)OCC,30.2%
11,COc1cc(C=O)ccc1OC(=O)Nc1cccc(Cl)c1C,-0.55%
12,O=C(c1cccc([N+](=O)[O-])c1)c1cccs1,6.6%
13,Cc1ccc(S(=O)(=O)Oc2ccccc2C(=O)O)cc1,-7.9%
14,CC(C)C1CC(C)(C)C2CC3OC(C(C)C)CC(C)(C)C3CC2O1 (stereo not given),-12.1%
15,O=C(/C=C/c1ccc(O)cc1)c1ccc(Cl)cc1,-17.7%
16,CCOC(=O)NC(=S)Nc1ccn(C)c1,10.4%
17,COC(=O)c1c2c(cc3c1CCC3)CCC2,-21.1%
18,Cc1ccnc(NCc2ccccn2)c1,6.7%
19,Cc1cc(O)cc2oc(=O)ccc12,-34.4%
20,CCOC(=O)c1c2ccc(/C=C/c3ccccn3)ccc-2c(C(=O)OCC)c1N,15.2%

row,SMILES,growth inhibition
1,CC[C@H]1CN(C)[C@H]2Cc3c([nH]c4ccccc34)C(=O)C[C@H]1C2C(=O)OC (stereo not given in full),-0.35%
2,CC1=Nc2ccccc2NC2(C1)C(C1COC(C)(C)O1)OC1OC(C)(C)OC12 (stereo not given),9.95%
3,CCOC(=O)c1nc2ccc(C(F)(F)F)cc2nc1Nc1cc(OC)c(OC)c(OC)c1,-33.4%
4,Cc1cc(OCCOC(=O)Nc2ccccc2C(F)(F)F)cc(C)c1Cl,-7.6%
5,COC(=O)NC1(NC(=O)OC)NC(=O)c2cc(OC)c(OC)cc2N1,6.25%
6,CC1=Nc2ccccc2S/C1=C(/C)NN,21.4%
7,O=C(O)/C=C\C(=O)Nc1ccc(S(=O)(=O)Nc2nccs2)cc1,-0.8%
8,COC(=O)c1ccc(C(=O)c2ccccc2)cc1,-1.15%
9,CS(=O)(=O)Nc1cccc(C(=O)NN)c1,-8.1%
10,CCOP(=O)(OCC)C(C)(CC)NC1=NC(C(F)(F)F)(C(F)(F)F)NC(=O)N1 (stereo not given),-2.2%
11,NC1=NN(c2c(Cl)cc(Cl)cc2Cl)C(=O)C1,21.9%
12,CCCCNC(=S)N(CCCC)CCCC,21.8%
13,COc1ccc(CCCN2c3ccccc3Sc3ccccc32)cc1,-6.1%
14,C=CC(C)(C)C1=CC(=O)C(OC)=CC1=O,1.75%
15,O=c1[nH]nc(-c2ccccc2)c2c1[nH]c1ccccc12,-13.8%
16,CC1=CNNc2ccccc21,-2.6%
17,S=C1Cc2c(-c3ccc(Br)cc3)cc(-c3ccccc3)nc2-c2ccccc2N1,19.9%
18,O=c1[nH]c(=O)c2nccnc2[nH]1,9.1%
19,CC1CN(C(=O)OCC23COC4(C)CCC(C)(OC2)N34)CC(C)O1 (stereo not given),2.6%
20,O=C(Nc1nncs1)c1ccncc1,-14.8%

# Experiment: NCI Yeast Anticancer Drug Screen. Data for the mec2-1 strain (AID 157)
# Settings: S. cerevisiae mec2-1 strain, at 50.0 µM, stronger effect = higher value
# In short: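 Cells of the genetically defined mec2-1 yeast strain are incubated with test compound. Inhibition of growth is calculated against vehicle-treated controls.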
row,SMILES,growth inhibition
1,CN(C)CCNS(=O)(=O)N(C)C,-25.1%
2,CC12CCC(C/C1=N\O)C2(C)CBr (stereo not given),-2.15%
3,CCC(C)C(NN)C(=O)O (stereo not given),-5.55%
4,O=C(O)Cc1c(-c2ccccc2)nc(=S)[nH]c1-c1[nH]c(=S)nc(-c2ccccc2)c1CC(=O)O,10.1%
5,O=c1c([OH2+])c(-c2ccc(O)cc2[O-])oc2cc(O)cc([O-])c12.O=c1c([OH2+])c(-c2ccc(O)cc2[O-])oc2cc(O)cc([O-])c12.[Ti+4],27.2%
6,Cc1ccc([N+](=O)[O-])cc1NC(=O)COc1ccc(Cl)cc1Cl,0.55%
7,COc1ccc(/C=N/Nc2nc(C)c(C)s2)cc1,18.4%
8,CC1=CC(=O)C(CCC#N)C(C)(C)C1 (stereo not given),-17.9%
9,NNC(=O)CC(N)C(=O)O (stereo not given),4.4%
10,CCCCN(CCCC)C(=O)OCC,8.3%
11,COc1cc(C=O)ccc1OC(=O)Nc1cccc(Cl)c1C,18.6%
12,O=C(c1cccc([N+](=O)[O-])c1)c1cccs1,-7.2%
13,Cc1ccc(S(=O)(=O)Oc2ccccc2C(=O)O)cc1,-14.7%
14,CC(C)C1CC(C)(C)C2CC3OC(C(C)C)CC(C)(C)C3CC2O1 (stereo not given),-3%
15,O=C(/C=C/c1ccc(O)cc1)c1ccc(Cl)cc1,-22.9%
16,CCOC(=O)NC(=S)Nc1ccn(C)c1,36.8%
17,COC(=O)c1c2c(cc3c1CCC3)CCC2,-3.15%
18,Cc1ccnc(NCc2ccccn2)c1,3.85%
19,Cc1cc(O)cc2oc(=O)ccc12,-23.4%
20,CCOC(=O)c1c2ccc(/C=C/c3ccccn3)ccc-2c(C(=O)OCC)c1N,-4.75%

row,SMILES,growth inhibition
1,CC[C@H]1CN(C)[C@H]2Cc3c([nH]c4ccccc34)C(=O)C[C@H]1C2C(=O)OC (stereo not given in full),-0.95%
2,CC1=Nc2ccccc2NC2(C1)C(C1COC(C)(C)O1)OC1OC(C)(C)OC12 (stereo not given),13.8%
3,CCOC(=O)c1nc2ccc(C(F)(F)F)cc2nc1Nc1cc(OC)c(OC)c(OC)c1,-17.4%
4,Cc1cc(OCCOC(=O)Nc2ccccc2C(F)(F)F)cc(C)c1Cl,-5.2%
5,COC(=O)NC1(NC(=O)OC)NC(=O)c2cc(OC)c(OC)cc2N1,-10.4%
6,CC1=Nc2ccccc2S/C1=C(/C)NN,8.55%
7,O=C(O)/C=C\C(=O)Nc1ccc(S(=O)(=O)Nc2nccs2)cc1,-3.45%
8,COC(=O)c1ccc(C(=O)c2ccccc2)cc1,9.15%
9,CS(=O)(=O)Nc1cccc(C(=O)NN)c1,-16.2%
10,CCOP(=O)(OCC)C(C)(CC)NC1=NC(C(F)(F)F)(C(F)(F)F)NC(=O)N1 (stereo not given),-10.2%
11,NC1=NN(c2c(Cl)cc(Cl)cc2Cl)C(=O)C1,-3.8%
12,CCCCNC(=S)N(CCCC)CCCC,18.2%
13,COc1ccc(CCCN2c3ccccc3Sc3ccccc32)cc1,-3.35%
14,C=CC(C)(C)C1=CC(=O)C(OC)=CC1=O,-6.15%
15,O=c1[nH]nc(-c2ccccc2)c2c1[nH]c1ccccc12,-15.7%
16,CC1=CNNc2ccccc21,1.45%
17,S=C1Cc2c(-c3ccc(Br)cc3)cc(-c3ccccc3)nc2-c2ccccc2N1,14.7%
18,O=c1[nH]c(=O)c2nccnc2[nH]1,-0.6%
19,CC1CN(C(=O)OCC23COC4(C)CCC(C)(OC2)N34)CC(C)O1 (stereo not given),-18%
20,O=C(Nc1nncs1)c1ccncc1,-5.75%
